The AC50 is the concentration at which the activity in the assay is half-maximal.

Read-out in test [1]: Interleukin-8 (IL8), CXCL8 (gene 3576)
Nature of the test: BSK_3C_IL8: BioMAP Diversity Plus: 3C Assay for Interleukin-8 (IL8) Biomarker Activity (AID 2283020). Particulars: primary human endothelial cells (HUVEC); actives raise or lower the signal. The essentials:
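IL-8 was measured by ELISA in HUVEC cultures 24 h after chemical dosing, with gain or loss of signal fitted relative to DMSO. Parallel SRB total-protein staining tracked overt cytotoxicity.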

Read-out in test [2]: Monokine induced gamma interferon (MIG), CXCL9 (gene 4283)
Nature of the test: BSK_3C_MIG: BioMAP Diversity Plus: 3C Assay for Monokine induced gamma interferon (MIG) Biomarker Activity (AID 2283021).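 For AC50: MIG protein level measured by immunoassay in the treated endothelial cultures.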 Particulars: primary human endothelial cells (HUVEC); actives raise or lower the signal. Summed up:
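ELISA measurement of MIG in human umbilical vein endothelial cells 24 h after treatment. Cytotoxicity tracked by SRB staining in parallel cultures; gain or loss of signal fitted relative to DMSO.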

The nature of test [3]: BSK_3C_SRB: Viability Assessment in the BioMAP Diversity Plus: 3C Assay (AID 2283023).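 Note: fitted both ways against DMSO so a hit may be signal rise or drop.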 Particulars: primary human endothelial cells (HUVEC). Summed up:
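Human umbilical vein endothelial cells in the 3C system, treated 24 h. Total protein measured by 0.1% sulforhodamine B staining after 10% TCA fixation, read at 560 nm; bidirectional fit versus DMSO.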

Read-out in test [4]: Matrix Metallopeptidase 1 (MMP1), MMP1 (gene 4312)
The experiment in a line: BSK_BE3C_MMP1: BioMAP Diversity Plus: BE3C Assay for Matrix Metallopeptidase 1 (MMP1) Biomarker Activity (AID 2283024). Particulars: primary human bronchial epithelial cells; actives raise or lower the signal. Summed up: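 ELISA measurement of MMP-1 after 24 h compound exposure of primary human bronchial epithelial cells. Changes in either direction fitted relative to DMSO; parallel SRB staining checked overt cytotoxicity.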

Test [5] is described as follows: BSK_3C_Vis: BioMAP Diversity Plus: 3C Assay for Morphology Visualization (AID 2283025).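 For AC50: light microscopy image of cell morphology used as background control.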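 Note: fitted both ways so gain or loss versus DMSO counts.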 Particulars: primary human endothelial cells (HUVEC). The essentials: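 Light-microscopy visualization of HUVEC cultures at 24 h post-treatment, with DMSO as baseline for bidirectional fitting.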
Read-out in test [6]: Pselectin, SELP (gene 6403)
Nature of the test: BSK_4H_Pselectin: BioMAP Diversity Plus: 4H Assay for Pselectin Biomarker Activity (AID 2283026). Particulars: primary human endothelial cells (HUVEC); actives raise or lower the signal. The essentials: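 ELISA of surface P-selectin on HUVEC, 24 h after dosing, with parallel SRB staining (0.1% after 10% TCA fixation, 560 nm) for overt cytotoxicity. Activity fitted in both directions relative to DMSO.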

A short description of test [7]: BSK_4H_SRB: Viability Assessment in the BioMAP Diversity Plus: 4H Assay (AID 2283027).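 For AC50: curves fitted both ways versus DMSO so AC50 may be loss or gain.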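 Note: cells exposed to compound for 24 h before staining.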 Particulars: primary human endothelial cells (HUVEC). Summed up:
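Cytotoxicity read-out in primary human endothelial cells: after 24 h compound exposure, cells were TCA-fixed (10%), stained with 0.1% SRB and absorbance taken at 560 nm. Values fitted in both directions relative to DMSO.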

Test [8] can be described thus: BSK_BE3C_SRB: Viability Assessment in the BioMAP Diversity Plus: BE3C Assay (AID 2283028).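 For AC50: fitted both ways so AC50 may mark signal gain or loss versus DMSO.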 Particulars: primary human bronchial epithelial cells. The essentials: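 Human bronchial epithelial primary cells in confluent culture, 24 h after chemical dosing; total protein by 0.1% SRB staining after 10% TCA fixation, read at 560 nm. Bidirectional fitting versus DMSO baseline.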

Read-out in test [9]: Thrombomodulin, THBD (gene 7056)
The experiment in a line: BSK_3C_Thrombomodulin: BioMAP Diversity Plus: 3C Assay for Thrombomodulin Biomarker Activity (AID 2283029). Particulars: primary human endothelial cells (HUVEC); actives raise or lower the signal. Summed up: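 ELISA measurement of thrombomodulin on HUVEC surface 24 h after chemical dosing; activity fitted in both directions relative to DMSO vehicle.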

In test [10] the target is human Vitamin D Receptor (VDR), VDR (gene 7421) (UniProt P11473). The experiment in a line: ATG_VDR_TRANS: Attagene TRANS-FACTORIAL HepG2 Assay for human Vitamin D Receptor (VDR) (AID 2283022; active = hit-call score of the fitted dose curve at least 0.9, where 1 is the maximum). Summed up: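 HepG2 cells were transiently transfected with GAL4-UAS reporter units and a chimeric VDR-Gal4 construct, then dosed for 24 hours. Reporter mRNA was quantified by RT-PCR, fluorescent labeling, HpaI digestion and capillary electrophoresis; gain of signal analysed vs DMSO.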
human Vitamin D Receptor (VDR), VDR (gene 7421), sequence (P11473 whole entry, looked up, the tested form may be a part): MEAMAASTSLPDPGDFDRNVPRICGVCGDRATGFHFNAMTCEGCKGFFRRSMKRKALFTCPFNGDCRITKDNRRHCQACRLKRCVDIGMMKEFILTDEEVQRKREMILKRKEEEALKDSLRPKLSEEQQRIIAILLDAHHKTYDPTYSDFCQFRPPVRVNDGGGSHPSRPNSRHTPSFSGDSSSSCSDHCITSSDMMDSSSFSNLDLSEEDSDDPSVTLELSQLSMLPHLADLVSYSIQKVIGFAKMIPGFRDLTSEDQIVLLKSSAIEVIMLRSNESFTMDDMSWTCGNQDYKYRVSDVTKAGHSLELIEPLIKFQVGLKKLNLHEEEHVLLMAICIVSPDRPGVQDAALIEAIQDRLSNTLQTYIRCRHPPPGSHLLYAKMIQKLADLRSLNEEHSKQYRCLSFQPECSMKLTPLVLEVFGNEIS

“And” between values parts separate entries of the source, which are not always exact repeats. Identical values can stand only once. Records with an inconclusive call do not appear. Some compounds were tested as several samples or in several runs, with calls that do not always agree. The source made the active and inactive calls. Rule for the calls, unless noted: active = hit-call score of the fitted dose curve at least 0.9, where 1 is the maximum; inactive = score below 0.9.

Regarding `O=C(c1ccccc1)c1ccc(O)cc1O`, the outcome in test [1], in test [2], in test [3], in test [4], in test [5] and in test [6] was inactive. The outcome in test [7], in test [8] and in test [9] was inactive.
As to `O=C=NCc1cccc(CN=C=O)c1`, the result in test [1], in [2], in test [3], in test [4], in test [5] and in [6] was inactive. Also, the result in test [7], in test [8] and in test [9] was inactive.
Consider `OCC(F)(F)C(F)(F)C(F)(F)CO`, for which the result in [1], in [2], in test [10], in test [3], in test [4] and in test [6] was inactive. The outcome in test [7], in [8] and in [9] was inactive.
As for `NS(=O)(=O)C(F)(F)C(F)(F)C(F)(F)C(F)(F)C(F)(F)C(F)(F)F`, the outcome in test [1], in test [2], in test [10], in test [6], in test [8] and in test [9] was inactive. Further, the AC50 in test [3] is 49.4 µM (active) and 44.3 µM (active); in test [4], 30 µM (active) and 33.2 µM (active); in [7] it was 37.2 µM (active) and 30 µM (active).
Turning to `O=C(O)C(F)(F)C(F)(F)C(F)(F)C(=O)O`, the outcome in test [1], in test [2], in [10], in test [3], in test [4] and in test [6] was inactive. Besides, the result in [7], in [8] and in test [9] was inactive.
As to `OCCCC(F)(F)C(F)(F)C(F)(F)C(F)(F)C(F)(F)C(F)(F)C(F)(F)C(F)(F)F`, the concentration at half-maximal activity (AC50) in test [1] is 19.6 µM (active) and 20.6 µM (active); in test [2], 50.9 µM (active) and 52.6 µM (active); in [3] it was 10.5 µM (active) and 28.4 µM (active); in test [4] it was 7.11 µM (active) and 55.2 µM (active); in [6], 32.3 µM (active) and 24.1 µM (active); in [7], 11.1 µM (active) and 20.8 µM (active). Moreover, the AC50 is 51.9 µM (active) and 48.7 µM (active) in test [8]; 43.7 µM (active) and 56.3 µM (active) in test [9]. Moreover, in test [10], the result was inactive.
Consider `O=S(=O)(O)CCC(F)(F)C(F)(F)C(F)(F)C(F)(F)C(F)(F)C(F)(F)C(F)(F)C(F)(F)F`, for which the outcome in test [1], in test [2], in test [3], in [6], in [7] and in test [8] was inactive. In test [9], the result was inactive. Besides, the AC50 in test [3] is 25.6 µM (active); in [4] it was 11.1 µM (active) and 15.4 µM (active).
Take `CCOC(C=C(C)CCC=C(C)C)OCC`: the AC50 in [1] is 29.8 µM (active); in test [2], 36 µM (active); in [3], 31.2 µM (active); in [5] it was 37.1 µM (active); in test [6] it was 30.2 µM (active); in [7] it was 31 µM (active). Besides, the AC50 in test [9] was 3.97 µM (active). Moreover, the outcome in test [4] and in [8] was inactive.
`O=C(F)C1(F)C(F)(F)C(F)(F)C(F)(F)C(F)(F)C1(F)F`: the result in [1], in [2], in [10], in test [3], in [4] and in test [6] was inactive. Moreover, the outcome in test [7], in test [8] and in test [9] was inactive.
Regarding `CN(C(=O)C(F)(F)C(F)(F)C(F)(F)F)[Si](C)(C)C`, the result in test [1], in [2], in test [10], in test [3], in [4] and in test [6] was inactive. The result in [7], in test [8] and in test [9] was inactive.
With `C=CC(=O)OCCC(F)(F)C(F)(F)C(F)(F)C(F)(F)F`, the result in test [1], in test [2], in test [10], in [3], in test [4] and in test [6] was inactive. In addition, the outcome in test [7] and in test [8] was inactive. For the same compound, the AC50 in test [9] is 6.34 µM (active) and 21.1 µM (active).
On to `CCN(CC)c1ccc2c(c1)Oc1cc(N(CC)CC)ccc1C21OC(=O)c2ccccc21`, for which the AC50 was 4.05 µM (active) in [1], 5.74 µM (active) in test [3] and 19.9 µM (active) in test [5]. Further, the result in test [2], in test [4], in [6], in [7], in [8] and in test [9] was inactive.

The values are drawn from PubChem BioAssay (EPA / NIEHS).
